Screen size: about 52,000 compounds; about 4,300 (8.3%) were called active. No stated cut-off is given here; in the data, active means survival mostly below about 52% (no sharp cut-off); inactive means mostly above about 56%. The sample as a whole holds a higher share of actives than the screen did.

For this assay, the system named is DeltatarO mutant. Description: growth inhibition of S. aureus wild type versus tarO mutant, primary screen, teichoic acid synthesis inhibitors, RN4220, OD600 (AID 463173). The note with it: OD600, 18 h, hits give low values, screened at 18.75 µg/mL (by protocol).
Regarding `CC(=O)N1c2ccc(S(=O)(=O)N3CCCCCC3)cc2CC1C(=O)NCc1cccc(F)c1` (configuration not stated), the survival is 65% (inactive).

For `COc1ccc(C)cc1NC(=O)NC(C)c1c(-n2cccc2)sc(C)c1C` (configuration not stated), the survival was 44% (inactive).

In the case of `O=S(=O)(NCCS(=O)(=O)N1CCN(c2cccc(Cl)c2)CC1)c1ccc(F)cc1`, the survival is 83% (inactive).

`Cc1nn(Cc2ccc(F)cc2)c(C)c1NC(=O)c1noc2c1CCc1ccccc1-2`: the survival was 63% (inactive).

As to `O=C(CSCc1nc2cccnc2n1C1CCCCC1)NCc1cccc(Br)c1`, the survival was 105% (inactive).

Turning to `CCOc1ccc(C2=NC(c3cccs3)=Nc3ccc(CC)cc3N2)cc1OCC`, the survival is 77% (inactive).

On to `COC(=O)c1ccc2nc(C)cc(Nc3ccc(O)cc3)c2c1`, for which the survival was 186% (inactive).

With `CCN(CC)c1cc(C)c2cc(NC(=O)/C=C/c3ccccc3Cl)ccc2n1`, the survival was 53% (inactive).

Turning to `Cn1c(=O)oc2cc(S(=O)(=O)NC(Cc3ccccc3)C(=O)Nc3ccc(F)c(Cl)c3)ccc21` (configuration not stated), the survival is 83% (inactive).

For `COc1cc2ccccc2cc1C(=O)Nc1cccc(-c2nc3cc(C)c(C)cc3o2)c1C`, the survival was 45% (active).

For `Cc1nn(C(C)(C)C)c(OC(=O)c2c(F)cccc2F)c1Sc1ccccc1`, the survival is 127% (inactive).

As for `CCOC(=O)c1c(Nc2ccc(C)cc2)nnc(-c2ccccc2)c1-c1ccccc1`, the survival was 1% (active).

As to `CC(=O)N1CCCc2cc(S(=O)(=O)N3CCCC(C(=O)Nc4cccc(F)c4)C3)ccc21` (configuration not stated), the survival was 87% (inactive).

For the molecule `Cc1ccc2onc(CC(=O)Nc3cc(F)ccc3F)c2c1`, the survival is 48% (inactive).

In the case of `CCn1ccc2c(OCC(=O)Nc3ccccc3C)cccc2c1=O`, the survival is 8% (active).

With `CCCC(=O)C1=C(O)C(C(=O)OC)C(C)(C)CC1=N` (configuration not stated), the survival was 95% (inactive).

For the molecule `O=C(Cn1cc(SCc2ccc(C(F)(F)F)cc2)c2ccccc21)N1CCCC1`, the survival is 55% (inactive).

Regarding `COc1ccc(CNC(=O)CSc2n[nH]c(-c3ccc(OC)cc3)n2)cc1`, the survival is -5% (active).

In the case of `CCOc1ccccc1NC(=O)N1CCCC(c2nc3c(nnn3Cc3ccc(C)cc3)c(=O)[nH]2)C1` (configuration not stated), the survival is 82% (inactive).

Turning to `CC(C)(C)c1ccc(OCC(=O)N(Cc2ccco2)Cc2ccccc2F)cc1`, the survival is 78% (inactive).

Regarding `CCOC(=O)c1cc(-c2ccc(C)cc2)n(CCC(=O)NCc2ccccc2)c1C`, the survival is 108% (inactive).

Consider `Cc1ccc(Cn2c(=O)n(Cc3ccccc3Cl)c(=O)c3ccccc32)cc1`, for which the survival was 48% (active).

For `O=c1[nH]cnc2scc(-c3ccsc3)c12`, the survival was 104% (inactive).

For the molecule `O=C(NCCc1ccccc1)c1ccc2c(c1)N(Cc1ccc(F)cc1Cl)C(=O)CS2`, the survival was 55% (active).

Regarding `CCOc1cccc2cc(-c3nc4ccc(C(=O)O)cc4[nH]3)c(=O)oc12`, the survival is 69% (inactive).

Consider `Cc1ccc(S(=O)(=O)Nc2nc3n(n2)C(c2ccc(F)cc2)C=C(c2ccccc2)N3)cc1` (configuration not stated), for which the survival is 29% (active).

As for `COc1cccc(CNC(=O)c2cc(-c3cccc(OC)c3)n[nH]2)c1`, the survival was 71% (inactive).

For `Cc1cc(C)cc(N2C(=O)CC(c3ccc(C(F)(F)F)cc3)C3=C2COC3=O)c1` (configuration not stated), the survival is 72% (inactive).

In the case of `COC(=O)c1cc2oc(C)cc2n1Cc1cccc(Cl)c1`, the survival was -8% (active).

For the molecule `CCOC(=O)C1CCC(CN(Cc2ccc(OC)cc2)S(=O)(=O)c2ccc(F)c(C(=O)Nc3cc(Cl)ccc3OC)c2)CC1` (configuration not stated), the survival was 83% (inactive).

On to `Cc1ccc(S(=O)(=O)NCC(c2ccc(N(C)C)cc2)N2CCCC2)cc1` (configuration not stated), for which the survival is 98% (inactive).

Regarding `COc1ccc(CNC(=O)c2ccc(NC(=O)N3CCSc4ccccc43)cc2)cc1`, the survival was 56% (inactive).

Turning to `Cc1ccc(CNS(=O)(=O)c2ccc3c(c2)CCN3S(C)(=O)=O)cc1`, the survival was 94% (inactive).

For the molecule `Cc1cccc(CCNC(=O)c2ccc3c(c2)nc2n3CCCCC2)c1`, the survival is 77% (inactive).

For the molecule `COc1cccc(CNC(=O)CN(c2ccc(C(C)C)cc2)S(=O)(=O)c2c(C)n[nH]c2C)c1`, the survival was 56% (inactive).

Regarding `CC(C)(C)NC(=S)Nc1ccc2nccnc2c1`, the survival is 65% (inactive).

As for `Cc1ccccc1OCc1ccc(-c2nc(C#N)c(N3CCCCC3)o2)o1`, the survival was 99% (inactive).

On to `CCOC(=O)c1ccc(N2C(=O)c3n[nH]c(C)c3C2c2cccc(Br)c2)cc1` (configuration not stated), for which the survival was 8% (active).

Turning to `Cc1ccc(-c2nc3c4ccccc4n(Cc4cccc(Cl)c4)c(=O)n3n2)cc1`, the survival was 123% (inactive).

`Cc1cccc(Oc2ccc3c(c2)Oc2ccccc2NC3=O)c1`: the survival is 73% (inactive).

`COc1ccc(-c2cc(C(=O)Nc3c(C)n(C)n(-c4ccccc4)c3=O)no2)cc1`: the survival was 46% (active).

Regarding `CCN1CCN(c2ncc3c(n2)CCN(Cc2ccc(Br)s2)C3)CC1`, the survival was 76% (inactive).

`COc1ccc(NC(=O)c2c(NCc3ccc(OC)c(OC)c3OC)sc3c2CCC3)c(OC)c1`: the survival is 83% (inactive).

`COc1ccc2[nH]c(=O)c(CN(Cc3ccco3)C(=S)NCc3ccco3)cc2c1`: the survival was 65% (active).

With `Fc1cccc(-c2nnn3c2nc(NC2CCCCC2)c2ccccc23)c1`, the survival was 59% (inactive).

For `Cn1nnnc1SCCNCc1ccccc1OCc1ccc(Cl)cc1Cl`, the survival is 63% (inactive).

`CN(C)c1ccc(C(CNS(=O)(=O)c2ccc(F)cc2)N2CCCC2)cc1` (configuration not stated): the survival is 106% (inactive).

In the case of `CCOCCn1ccc2c(OCC(=O)Nc3cccc(F)c3)cccc2c1=O`, the survival was 91% (inactive).

Take `CC(C)(C)OC(=O)N1CCC(c2nnc(SCc3ccccc3F)o2)CC1`: the survival is 57% (inactive).

As for `O=C(Cc1ccc(Cl)cc1)NCCN1CCOCC1`, the survival was 91% (inactive).

Regarding `COc1cccc(NC(=O)CSc2nnc(NC(=O)NC3CCCCC3)s2)c1`, the survival was 75% (inactive).

`CN(c1ccccc1)S(=O)(=O)c1ccc(NC(=O)c2nc(S(C)(=O)=O)ncc2Cl)cc1`: the survival is -1% (active).

As to `CN1CCN(S(=O)(=O)c2ccc(Br)c3ccccc23)CC1`, the survival is 99% (inactive).

`CCC(=O)C1=C(c2ccc(OC)c(OC)c2)N(C(=O)CC)n2c(nnc2-c2ccc(C)cc2)S1`: the survival is 68% (inactive).

Consider `COc1ccc(NC(=O)CCNS(=O)(=O)c2cccc3nsnc23)cc1OC`, for which the survival is 65% (inactive).

`O=C(CCNS(=O)(=O)c1cccc2nsnc12)Nc1ccc(F)cc1`: the survival is 56% (inactive).

For `Cc1c(-c2nc(-c3ccccc3F)no2)nnn1-c1cc(F)ccc1F`, the survival is 84% (inactive).

These data come from PubChem BioAssay AID463173 (ICCB-Longwood Screening Facility, Harvard Medical School, 2010).
